Compounds with a hit are over-represented: about 1.9% of the library has one in this group of screens.
TNF necrop inh: inhibitors of TNF-alpha triggered necroptosis, primary screen, cell-based, Jurkat FADD-/-, single concentration; Jurkat FADD-/- TNF necroptosis rescue, ATP luminescence, 24 h; 0 = TNF only, 100 = no-TNF cells; activation (protection from cell death), % at 10 µM; actives 0.068% (n = 220,000);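 active = activation, meaning protection from cell death, of at least 50% relative to plate controls; inactive = activation below 50%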;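 also: necroptosis triggered by 40 ng/mL TNF-alpha added together with compound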
HSF1 activator: HSF-1 activators, primary screen, NIH3T3-HGL cells, MG132 stress, luminescence, single point; NIH3T3-HGL HSF-1 luciferase reporter, 8 h; 100% = twice DMSO control signal; activation, % at 9 µM; actives 1.7% (n = 300,000);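 active = mean replicate activation of at least 50% with a set share of replicates each reaching 50%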;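 also: 0% = median of the neutral control wells and 100% = twice that signal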
L929 necroptosis: inhibitors of zVAD-triggered necroptosis, primary screen, L929 cells; L929 zVAD necroptosis rescue, ATP luminescence, 24 h; with zVAD 60 µM; viability rescue, % at 10 µM; actives 0.38% (n = 220,000);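 active = activation, scaled between plate controls, above about 75%, limit read from the data; inactive = activation under that limit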;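 also: 0% = zVAD with DMSO and 100% = DMSO alone without zVAD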
Hsp70 act: Hsp70 transcriptional activators, primary screen, cell-based, HeLa, Hsp70 promoter luciferase, luminescence, 10 µM | HeLa Hsp70 promoter luciferase reporter; scaled: vehicle 0, proteasome-inhibitor control 100% | activation, % at 10 µM | actives 0.04% (n = 200,000);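 active = activation above the mean across all tested compounds plus 3 SD, cutoff set per campaign, cut at about 5.5% in these data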;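 also: 100% = MG132 at 30 µM as the positive control and 0% = DMSO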
An asterisk follows results filed as active; . = not tested or not shown.

SMILES	TNF necrop inh	HSF1 activator	L929 necroptosis	Hsp70 act
O=C(Nc1ccccc1Cl)c1ccc(Cl)cc1Cl	0.0	21.3	-0.2	0.2
CC(=O)N1CCN(c2ccc(NC(=O)c3ccc([N+](=O)[O-])o3)cc2Cl)CC1	.	-89.2	.	.
CC(C)c1nnc(NC(=O)Cc2ccc(Br)cc2)s1	1.9	26.4	.	-0.1
Cc1nc(NC(=O)/C=C/c2ccco2)sc1C	-4.0	38.5	-0.5	0.1
O=C(/C=C/c1cccs1)Nc1ccncc1	-2.7	16.0	0.9	-0.5
O=[N+]([O-])c1cccc(-c2nnc(-c3ccc4c(c3)OCO4)o2)c1	-0.1	-6.5	0.7	0.0
COc1cccc(-n2c([S-])c(C(=O)Nc3ccc(S(=O)(=O)N4CCOCC4)cc3)[n+]3cc(C(N)=O)ccc23)c1	-5.7	2.2	0.5	.
COc1ccc(NC(=O)c2cc(S(=O)(=O)N3CCCCC3)c[nH]2)c(OC)c1	.	-1.2	.	.
CCCCOc1ccc(N2C(=O)CC(N(O)c3ccccc3)C2=O)cc1 (centres undefined)	-0.5	107.0*	1.7	0.4
CCOc1ccc(S(=O)(=O)Nc2cc(SCC(=O)O)c(O)c3ccccc23)cc1	.	-7.4	.	.
COC(=O)COc1ccc(NS(=O)(=O)c2cccc([N+](=O)[O-])c2)cc1	-0.1	4.9	0.2	-0.3
CCC(=O)n1nc(-c2cccnc2)nc1NCc1ccc(F)cc1	2.3	7.1	71.9	-0.2
O=[N+]([O-])c1cccc(-c2cn(-c3ccccc3)c(=S)[nH]2)c1	1.4	73.8*	-0.6	-0.1
O=C(NC1CCCCC1)c1cc(-c2ccc(F)cc2)on1	.	53.8*	.	.
CCC1(C)C(Nc2c(C)cccc2C)=NC(=S)N1c1ccc(NC(C)=O)cc1 (centres undefined)	-0.5	3.4	0.8	-0.1
CC(C)(C)N1C(=O)c2ccc(C(=O)NCc3ccco3)cc2C1=O	-1.4	13.6	0.3	-0.3
CC(C)(C)c1ccc(NC(=O)c2ccsc2)cc1	-0.5	11.6	33.8	.
CCC(CC)c1nnc(NC(=O)c2cccnc2SC)s1	-2.7	26.0	24.9	0.2
Cc1cccc(C)c1NC(=O)C(C)Sc1n[nH]c(-c2ccncc2)n1 (centres undefined)	.	-15.1	.	.
CCOc1cc(NC(=O)CC(C)C)c(OCC)cc1NC(=O)CCn1nnc2ccccc21	0.7	56.9*	-0.1	0.0
COC(=O)CC/C(O)=C1/C(=N)CC(C)(C)CC1=O	0.6	58.4*	0.0	-0.2
O=C(Nc1ccccc1Cl)c1cccs1	-4.0	1.8	0.3	0.0
C=CCn1c(SCC#N)nc2ccccc2c1=O	-2.5	52.8*	-0.2	0.0
C=CCN=C1CC(C)(C)CC(=O)/C1=C(/O)CCC(=O)OC	-0.7	5.7	-0.4	2.5
O=C1C2CCCCC2C(=O)N1Cc1ccccc1 (centres undefined)	8.3	67.8*	29.3	0.0
SMILES	TNF necrop inh	HSF1 activator	L929 necroptosis	Hsp70 act
CN(C)S(=O)(=O)c1cccc(C(=O)N=C2N=C3C=CC(Cl)=CN3Cc3ccccc32)c1	-1.7	59.9*	2.3	.
COc1cccc(CNc2cnc3ccccc3c2)c1O	-6.9	72.5*	1.1	0.0
c1ccc(Cn2c(-c3ccco3)nc3nc4ccccc4nc32)cc1	-1.8	90.4*	-0.1	1.4
CCOc1ccc(NC(=O)c2ccc(NC(=S)NC3CCCCC3)cc2)cc1	-1.6	13.8	0.6	-0.4
O=C(c1ccc2c(Cl)c3c(nc2c1)CCCC3)N1CCN(c2ccc(F)cc2)CC1	-2.5	72.5*	.	-0.2
O=C(c1cncs1)N1CCCC(CNS(=O)(=O)c2cccs2)C1 (centres undefined)	1.0	4.9	9.1	-0.1
Cc1ccc(C)c(S(=O)(=O)N2CCC(c3nc4c(nnn4Cc4ccc5c(c4)OCCO5)c(=O)[nH]3)CC2)c1	.	5.7	.	.
O=C(/C=C/c1ccoc1)c1ccccc1O	2.1	2.1	0.8	-0.2
COc1ccccc1N1CCN(C(=O)C2CCC(CNS(=O)(=O)c3ccc(NC(C)=O)cc3)CC2)CC1 (centres undefined)	.	3.7	.	.
Cc1ccc(CN2CCN(CC(=O)N=Nc3c(O)[nH]c4ccccc34)CC2)cc1	2.0	8.5	0.1	-0.4
CCOc1ccc(S(=O)(=O)N2CCC(C(=O)NCc3ccncc3)CC2)cc1	.	1.4	.	.
CCOC(=O)c1cccc(NC(=O)CSc2nc(N)cc(N)n2)c1	-1.1	55.2*	0.8	0.0
Cc1nc([N+](=O)[O-])c(Br)n1Cc1ccccc1	-16.5	77.2*	41.8	.
CNC(=S)N(Cc1ccc(Cl)cc1)Cc1cccs1	-2.9	54.0*	2.1	.
CN1C(=O)C2(Oc3ccccc3C3CC(c4ccccc4)=NN32)c2ccccc21 (centres undefined)	-8.6	76.2*	0.1	-0.1
O=C(Nc1ccc(Cl)cc1)OCc1ccccn1	0.4	56.7*	0.3	-0.1
COc1ccc(/C=C/C(=O)NC(=S)Nc2ccccn2)cc1	.	35.2	.	.
CC(Oc1ccc(Cl)cc1Cl)c1nc(-c2ccc(NC(=O)c3ccco3)cc2)no1 (centres undefined)	0.5	60.9*	0.2	-0.1
Cc1cc(C)c2cc(C(=O)N(C)C3CCN(C)CC3)[nH]c2c1	8.4	55.0*	1.0	.
Cc1ccc(/C=N/N(Cc2ccccc2)c2ccccc2)o1	-1.6	106.2*	1.1	0.1
C=CCn1cccc(C(=O)Nc2ccc(C)cc2)c1=O	.	56.2*	.	.
Cc1ccc(C(=O)N2CCN(S(=O)(=O)c3ccccc3[N+](=O)[O-])CC2)o1	1.5	-3.1	0.8	-0.2
O=C(COC(=O)COc1cccc(Br)c1)Nc1c(Cl)cccc1Cl	0.5	54.2*	0.7	-0.2
COc1ccc(OCCCC(=O)Nc2cc(Cl)ccc2-n2cncn2)cc1	.	-8.0	.	.
COc1ccc2cc(C#N)c(SCC(=O)N3CCCC3)nc2c1	0.4	5.4	-0.7	0.5
SMILES	TNF necrop inh	HSF1 activator	L929 necroptosis	Hsp70 act
Cc1ccc(SCC(=O)N/N=C/c2ccco2)cc1	.	58.8*	.	.
CCCCn1nnnc1NCc1ccc(C)s1	-1.4	6.6	-0.2	-0.5
O=C(c1ccc([N+](=O)[O-])o1)N1CCN(c2nc3c(F)cc(F)cc3s2)CC1	.	70.8*	.	.
CCOC(=O)C1(CCCc2ccccc2)CCN(C(=O)c2cnn(CC)c2)CC1	0.9	.	-0.8	-0.3
CSc1ccc(Cl)c(C(=O)OCC(=O)N(C)CCC#N)c1	-0.2	58.9*	2.1	-0.5
CCCOc1ccc(-c2c(=O)n(OCC(=O)OCC)c3ccccc3[n+]2[O-])cc1	.	55.9*	.	.
CCOC(=O)C1=C(C)Nc2ncnn2C1c1ccc2c(c1)OCO2 (centres undefined)	-2.1	51.0*	-0.9	0.0
CN(C)c1cccc(C(=O)Nc2cccc(F)c2)c1	-1.8	-16.2	0.9	0.4
Cc1cc(-c2sccc2Br)nc(-n2cccc2)n1	-1.4	71.6*	1.3	0.3
Cc1ccc(N=Nc2[nH]c3ccccc3c2O)cc1	1.3	.	58.1	1.1
CCCCCN(C(=O)CCC(=O)OCc1ccc(C(C)C)cc1)c1c(N)n(CCCC)c(=O)[nH]c1=O	.	19.1	.	.

Compound activity: PubChem, several laboratories
